Screening data from PubChem BioAssay.
The list is not random: actives were taken first. Their share in the collection is about 14%.
Sm TGR block: blocks Schistosoma mansoni thioredoxin glutathione reductase. Potency, µM (top dose mostly 114 µM), without a hit: at the highest dose activity change, negative = inhibition, usual class: inhibitors. Q962Y6. purified TGR, DTNB reduction, TNB absorbance 405 nm. AID 485364. hit rate 3% among 360,000; also: potency is read from the fitted curve at half-maximal effect; nearly all actives have a fitted effect of over 60% in size
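Kinetic colorimetric format: TGR-catalysed, NADPH-driven DTNB reduction monitored via TNB absorbance. Enzyme dispensed at 20 nM; compound exposure 15 min at room temperature before reaction start.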
Giardia FBPA inh: blocks Giardia fructose-bisphosphate aldolase activity. A8B2U2. purified Giardia FBPA. Potency, µM (series often up to 59.6 µM), for the others: at the highest dose activity, negative = inhibition, usual class: inhibitors. hit rate 0.71% among 290,000. AID 2451; also: potency is read from the fitted curve at half-maximal effect; nearly all actives have a fitted effect of over 55% in size
Target sequence (A8B2U2 whole entry, looked up): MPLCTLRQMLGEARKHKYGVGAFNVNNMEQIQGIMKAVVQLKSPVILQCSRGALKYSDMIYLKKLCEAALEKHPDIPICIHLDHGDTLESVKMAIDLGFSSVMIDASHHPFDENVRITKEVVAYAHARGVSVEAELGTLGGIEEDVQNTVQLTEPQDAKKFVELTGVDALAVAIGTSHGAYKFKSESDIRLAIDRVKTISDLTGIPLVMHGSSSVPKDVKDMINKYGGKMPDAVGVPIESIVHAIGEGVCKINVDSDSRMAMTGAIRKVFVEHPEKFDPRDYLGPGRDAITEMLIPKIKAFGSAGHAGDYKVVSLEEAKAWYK
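Giardia FBPA (40 nM reagent) was preincubated 10 min at RT with compound (up to 57.5 uM final), then substrate plus GAPDH/TPI/NAD/arsenate coupling system with diaphorase/resazurin was added; resorufin fluorescence (525/598 nm) was read after 20 min.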
HCMV antiviral: human cytomegalovirus inhibition | HFF cells, HCMV-luciferase reporter, 72 h; active compounds read low | activity change, negative = inhibition, % at 57.5 µM | hit rate 4.5% among 410,000 | AID 1259415; in the data active = activity change below about -60%; inconclusive = no clear call, values can overlap the other calls; inactive = above about -39%
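Cell-based, HFFs, 1000 cells/well, 16 h 37C; cpds in DMSO + HCMV-luc, MOI 1 PFU/cell; 72 h 37C; OneGlo luminescence after 5 min RT; norm. to buffer vs Salinomycin 10uM.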
Pf growth 48h: P. falciparum growth inhibition at 48 hours (one generation) | P. falciparum luciferase growth in erythrocytes, 48 h | Potency, µM (doses to about 28.7 µM), for inactives: at the top dose activity change, negative = inhibition, most hits filed as inhibitors | hit rate 5.9% among 310,000; also: potency is read from the fitted curve at half-maximal effect
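First compound was added to culture medium, then infected red cells at 0.1% parasitemia and 2% hematocrit (final). After incubation at 37 C under 5% CO2, luciferase detection reagent was dispensed and light output recorded.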
Pf growth 96h: P. falciparum growth inhibition at 96 hour, primary screen for plastid delayed-death inhibitors. hit rate 6.9% among 320,000. Potency, µM (highest dose often 28.7 µM), inactives show at the highest dose activity change, negative = inhibition, most hits filed as inhibitors. AID 504834. P. falciparum luciferase reporter growth, 96 h; also: potency is read from the fitted curve at half-maximal effect
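Plates of compound plus infected erythrocytes (2% hematocrit, 0.05% parasitemia final) incubate 96 hours, 37 C, 5% CO2. Detection reagent added; reduced luminescence from the parasites' luciferase reporter flags inhibition.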
Starred values were filed as active, the others as inactive; ? = inconclusive; / = no result given; [ ] = another dose, or the depositor's remark. Unless noted, calls follow the shape of the dose curve; as a rule, active = well fitted curve in the direction sought with a large enough effect; inconclusive = small, poorly fitted or top-dose-only effect, or another doubt; inactive = no such curve, though single readings can be large; an effect the other way counts as inactive or inconclusive. % is scaled to controls: 0 for no effect and ±100 for the full control effect.

SMILES | Sm TGR block | Giardia FBPA inh | HCMV antiviral | Pf growth 48h | Pf growth 96h
CCOc1ccc(C(=O)c2ccc(O)c(O)c2O)cc1 | / | 16µM* | / | / | /
COC(=O)[C@H](CC(C)C)NS(=O)(=O)N(Cc1ccccc1)[C@@H](CC(C)C)C(=O)OC | -3% | / | 25 | 8.3µM* | ?
O=C(NCc1ccccn1)C1CCN(S(=O)(=O)N2CCC3(CC2)OCCO3)CC1 | 3% | 2% | -1 | -6% | 10µM*
O=c1cc(CS(=O)(=O)c2ccccc2)nc(-c2ccncc2)[nH]1 | -1% | 0% | -26 | 12µM* | ?
COc1ccc(-n2c(SCC(N)=O)nc3nc4c(cc3c2=O)COC(C)(C)C4)cc1 | -20% | -1% | -18 | 9% | 6%
CCOc1ccc(C(=O)Nc2ccccc2CC)cc1[N+](=O)[O-] | 4% | 6% | 45 | 20% | ?
OCC1OC(c2ccccc2)C=CC1Oc1ccc(C2CCCC2)cc1 (stereo not given) | / | -1%[12.9 µM] | / | / | /
CCCOc1cccc(C(=O)NC(=S)Nc2cccc(C(F)(F)F)c2)c1 | -13% | -15% | ? | / | ?
FC(F)(F)c1ccccc1-c1cncnc1NCc1cccs1 | / | 11% | / | / | /
Cc1ccc(S(=O)(=O)N2CCOCC2)cc1C(=O)O | 0% | 6% | 3 | 7% | /
CCOC(=O)c1cc(-c2ccc(C)cc2)n(CC(=O)Nc2cc(C)ccc2C)c1C | 4% | / | 1 | / | /
Cc1c(NC(=O)CN2CCN(c3ccc(O)cc3)CC2)c(=O)n(-c2ccccc2)n1C | -26% | ? | -10 | ? | 6.6µM*
Clc1ccc(-n2nnnc2-c2cnc3ccc(Cl)cc3c2-c2ccccc2)cc1 | 11% | -3% | -16 | 13µM* | 12µM*
C#CCOCCOCCOCCNc1nc(N2CCN(C(=O)CCCCCCCCCCNC(=O)Cn3cc(C[C@@H](C)O)nn3)CC2)nc(N2CCN(C(=O)CCCCCCCCCCNC(=O)[C@H](CCCCN)n3cc(C[C@@H](C)CC)nn3)CC2)n1 | -36% | / | / | 0.33µM* | 0.47µM*
O=C(NCCN1C(=O)S/C(=C\c2cccnc2)C1=O)c1ccc([N+](=O)[O-])s1 | -14% | / | -36 | -11% | 51%
CC1=Nc2cc(C(=O)NC3CCCC3)ccc2Sc2ccc(Br)cc21 | -4% | / | -76* | / | /
O=[N+]([O-])c1cccc(S(=O)(=O)NCC2CC3CCC2C3)c1 (stereo not given) | -31% | 11% | 2 | -19% | ?
O=c1nc(N2CCOCC2)nc(N/N=C/c2ccc3c(c2)OCO3)[nH]1 | 7% | -15% | 6 | 1% | 12µM*
CC(NC(=O)CN(Cc1ccccc1)S(=O)(=O)c1ccccc1)c1cccnc1 (stereo not given) | -5% | / | -7 | ? | ?
CCc1nc2ccc(C(=O)Nc3cc(-c4ccccc4)ccc3OC)cn2c1N(C=O)CCC(C)C | / | / | 0 | / | /
O=C(c1c[nH]c(C(=O)C(Cl)(Cl)Cl)c1)c1ccccc1F | -18% | -4% | 8 | -2%[0.00184 µM] | -7%
CC(C)Oc1ccc(CNC(=O)c2ccc3nc(SCc4ccc(F)cc4)n(C)c3c2)cc1 | 14% | / | -21 | / | /
Cc1ccc([N+](=O)[O-])cc1N=C(c1ccc([N+](=O)[O-])cc1)N1CCOCC1 | -17% | 2% | 27 | ? | 8.3µM*
O=C(NCc1cccnc1)C1CC(c2ccccc2O)=NO1 (stereo not given) | -2% | 5% | -35 | 93% | ?
O=C(NC1CC1)c1ccc(N2CCCCC2)c([N+](=O)[O-])c1 | 6% | / | -9 | 8.3µM* | 2.6µM*
CC(=O)c1c(C)[nH]c(C(=O)OCc2nnc(-c3ccc([N+](=O)[O-])cc3)o2)c1C | / | / | 95 | / | /
COc1ccccc1C1C(C#N)=C(N)Oc2cc(C)n(Cc3ccccn3)c(=O)c21 (stereo not given) | 35µM* | ? | -4 | / | 55%
C/C(=N\NC(=O)Cn1c(C)nc2ccccc21)c1cccs1 | -2% | 4% | -64* | 2% | ?
